Most compounds without a hit are left out; they make up all but 6.2% or so of the library.
LASV entry inh: blocks Lassa virus binding to or entry into cells. Lassa virus pseudotype entry inhibition, cell reporter. Potency, µM (doses to about 37.9 µM), hits mostly inhibitors. hit rate 1.2% among 300,000. AID 540256; calls by dose curve; tested in HEK293 cells; also: nearly all actives have a fitted effect of over 50% in size
Marburg entry inh: blocks Marburg virus binding to or entry into cells; Potency, µM (doses to about 37.8 µM), most hits filed as inhibitors; hit rate 1.8% among 300,000; Marburg virus pseudotyped entry inhibition, cell reporter; AID 540276; calls by dose curve; tested in HEK293 cells
FMDV inh: antivirals against foot and mouth disease virus | AID 1159524 | hit rate 1.2% among 410,000 | FMDV antiviral cell-based qHTS | Potency, µM (doses to about 57.9 µM), hits mostly inhibitors; calls by dose curve; tested in HEK293T cells; also: read-out not given here; nearly all actives have a fitted effect of over 45% in size
HCMV inh: blocks human cytomegalovirus replication; hit rate 4.5% among 410,000; AID 1259415; activity change, negative = inhibition, % at 57.5 µM; HFF cells, HCMV-luciferase reporter, 72 h; hits give low values; in the data active = activity change below about -60%; inconclusive = no clear call, values can overlap the other calls; inactive = above about -39%
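Two-dose cell screen: HFF monolayers treated with compounds and infected with luciferase-expressing HCMV at 1 PFU/cell, 72 h at 37C, then lysed for luciferase measurement.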
Large screens that a line does not name were inactive.

CCOC(=O)C1CCN(C(=O)CC(C)S(=O)(=O)c2ccc3c(c2)NC(=O)CO3)CC1 (stereo unspecified)	none
COc1ccc(CNC(=O)C(=O)NC2CCC(C)CC2)cc1 (stereo unspecified)	none (no result: LASV entry inh, Marburg entry inh)
CCC(=O)NC(=S)Nc1ccc(NC(=O)c2ccc(Br)o2)cc1	HCMV inh -103.1 (no result: LASV entry inh, Marburg entry inh)
CN(Cc1cccc(-c2ccncc2)c1)C(=O)Oc1ccc([N+](=O)[O-])cc1	FMDV inh 22µM (no result: LASV entry inh, Marburg entry inh, HCMV inh)
Cc1ccc(Cl)cc1NC(=S)N(CCCN1CCOCC1)Cc1ccccn1	none
CC(CC(=O)N1CCN(c2cccc(Cl)c2)CC1)S(=O)(=O)c1ccc2c(c1)NC(=O)CO2 (stereo unspecified)	FMDV inh 2.8µM, HCMV inh -95 (no result: LASV entry inh, Marburg entry inh)
COc1ccc(C(c2c(C)[nH]n(C(N)=S)c2=O)C(C#N)C#N)cc1 (stereo unspecified)	FMDV inh 25µM
C=CCOc1ccc(/C=N/NC(C)=O)cc1OCC	none
CN1CCCN(C(=O)/C=C/c2ccc(Cl)cc2Cl)CC1	HCMV inh -62 (no result: LASV entry inh, Marburg entry inh)
C[C@H]1[C@@H](c2ccccc2)O[C@@H](c2ccccc2Br)N1C	none (no result: LASV entry inh, Marburg entry inh)
Cc1cc(Br)cc(/C=N/NC(=O)c2ccc3c(c2)OCO3)c1O	HCMV inh -102.8 (no result: LASV entry inh, Marburg entry inh)
CCS(=O)(=O)c1ccc2oc(SCC(=O)NCc3ccccc3)nc2c1	none
CCN(CC)C(=O)c1ccccc1NC(=O)c1ccccc1	none
COc1ccc(/C=C2/SC(=S)N(CCC(=O)O)C2=O)cc1	FMDV inh inconclusive
O=C(O)CS(=O)(=O)c1ccc(C(F)(F)F)cn1	LASV entry inh inconclusive
CO/C([O-])=N/c1c[n+](-c2ccc(Cl)cc2)no1	none
Cc1cc2cc(C(c3nnnn3CC3CCCO3)N3CCCc4ccccc43)c(=O)[nH]c2cc1C (stereo unspecified)	LASV entry inh inconclusive, Marburg entry inh inconclusive
O=C(CCNS(=O)(=O)c1ccc(Br)cc1)NCc1cccs1	none (no result: LASV entry inh, Marburg entry inh)
CCOc1cc(N2CCOCC2)c(OCC)cc1NC(=O)Cn1[nH]c(=O)c2ccccc2c1=O	none
O=C(Nc1cccnc1)c1sc(Nc2ccccc2F)nc1-c1ccccc1	none (no result: LASV entry inh, Marburg entry inh)
Cc1ccc(N=Nc2c(N)[nH]n3c(=O)cc(-c4ccccc4)nc23)cc1	Marburg entry inh inconclusive, HCMV inh -81
CCOP(=O)(OCC)c1nc(-c2ccc(OC)cc2)oc1N1CCOCC1	none
Cc1ccc(NC(=S)NCCc2ccccc2)nc1	HCMV inh -115.0
Brc1ccc(CSc2nccn2-c2ccccc2)cc1	Marburg entry inh inconclusive, HCMV inh -73
Cc1cc(O)c(C(=O)/C=C/c2ccccc2)c(=O)o1	FMDV inh 11.2µM, HCMV inh -92.5
OC1CCCN(Cc2cn(Cc3ccccc3)nc2-c2cc3ccccc3o2)C1 (stereo unspecified)	Marburg entry inh 25.9µM
COc1ccc(/C(C)=N/NC(=S)Nc2cc(C)ccc2C)cc1	HCMV inh inconclusive (no result: LASV entry inh, Marburg entry inh)
Cc1ccc(S(=O)(=O)/N=C2/C=C(Sc3ncn[nH]3)C(=O)c3ccccc32)c(C)c1	LASV entry inh 4.1µM, Marburg entry inh inconclusive (no result: FMDV inh, HCMV inh)
CCn1cc2nc(SCc3cc(C)ccc3C)n(CCc3ccccc3)c(=O)c2n1	LASV entry inh 3.98µM, HCMV inh -86.4 (no result: Marburg entry inh)
Cc1cc(C)n(CNc2nc(C(F)(F)F)cs2)n1	none
COC(=O)C1CCN(C(=O)c2cc(-c3ccc(Cl)s3)nc3ccccc23)CC1	FMDV inh 35.5µM (no result: LASV entry inh, Marburg entry inh)
CCOC(=O)Cc1csc(NC(=O)CC(C)(C)CC(=O)O)n1	none
CC(C)(C)c1ccc(CN2N=Nc3ccccc3S2(=O)=O)cc1	LASV entry inh 11µM, Marburg entry inh inconclusive, FMDV inh inconclusive, HCMV inh inconclusive
Cc1cc(C)nc(NNS(=O)(=O)c2c(C)cc(C(C)(C)C)cc2C)n1	none
O=c1[nH]c2cc3c(cc2cc1C(c1nnnn1Cc1ccccc1)N1CCCCCC1)OCCO3 (stereo unspecified)	LASV entry inh inconclusive, Marburg entry inh inconclusive
O=C1CN(C(=O)c2c(F)cccc2F)C(c2ccc(F)cc2)c2cc(F)ccc2N1 (stereo unspecified)	none
CC#CC(=O)N1CCCC(C(=O)c2ccc(SC)cc2)C1 (stereo unspecified)	none (no result: LASV entry inh, Marburg entry inh)
O=C(c1ccc(Br)cc1)N1CCCC(c2nc(-c3cccs3)no2)C1 (stereo unspecified)	none (no result: LASV entry inh, Marburg entry inh)
O=C(C1CCCO1)N1CCN(C(=S)Nc2ccc(Cl)cc2)CC1 (stereo unspecified)	Marburg entry inh inconclusive
O=C1/C(=C/c2cccs2)SC(=S)N1CCCC(=O)N(CCO)c1ccccc1	LASV entry inh inconclusive, HCMV inh -98
Cc1ccc(C)c(N2CCN(C(=O)CCS(=O)(=O)c3ccc4c(c3)NC(=O)CO4)CC2)c1	HCMV inh -73 (no result: LASV entry inh, Marburg entry inh)
CC(C)NC(=O)N1CCC2(CC1)CCN(S(C)(=O)=O)CC2	none (no result: LASV entry inh, Marburg entry inh, HCMV inh)
O=C(Nc1nnc(COc2ccccc2)s1)C1CCN(S(=O)(=O)c2ccc(Cl)cc2)CC1	Marburg entry inh inconclusive
O=C(O)c1cc(-c2ccc(Cl)s2)nc2ccccc12	LASV entry inh inconclusive, Marburg entry inh 11.2µM
CCN(CC)CCN(C)C(=O)c1ccc(-c2ccccc2)nc1N(C)C	none (no result: LASV entry inh, Marburg entry inh, HCMV inh)
O=C(NCC1CCN(Cc2ccc(Cl)cc2)CC1)C1CCCN(c2ncnc3c2nc2n3CCCCC2)C1 (stereo unspecified)	FMDV inh 10µM, HCMV inh -79 (no result: LASV entry inh, Marburg entry inh)
O=C(C1CCC(CNc2nc(=S)[nH]c3ccccc23)CC1)N1CCN(c2ccc(F)cc2)CC1 (stereo unspecified)	LASV entry inh inconclusive, Marburg entry inh inconclusive, FMDV inh 18µM
O=C(CCl)N(c1ccccc1)c1ccccc1	LASV entry inh inconclusive, Marburg entry inh inconclusive, FMDV inh 14.1µM, HCMV inh -98.3
Nc1nc(SCC(=O)NCc2ccc(F)cc2)[nH]c(=O)c1NC(=O)c1ccc(Cl)cc1	none
CCOc1ccc(/C=C/C2=CC(C)(C)NC(=S)N2)cc1	HCMV inh -94
CCOc1ccccc1OCC(=O)NCCc1ccc(S(N)(=O)=O)cc1	none
O=C(CSc1ccc2nnc(-c3ccc(F)cc3)n2n1)N1CCCc2ccccc21	LASV entry inh inconclusive, Marburg entry inh inconclusive, HCMV inh -76.5
CCC1(C)Cc2c(sc3nnn(CC(=O)Nc4ccccc4)c(=O)c23)CO1 (stereo unspecified)	none
C[C@@H]1CCCCO[C@@H](CN(C)Cc2ccc3c(c2)OCO3)[C@@H](C)CN([C@H](C)CO)C(=O)c2cc(NS(=O)(=O)c3ccccc3)ccc2O1	FMDV inh inconclusive, HCMV inh -69 (no result: LASV entry inh, Marburg entry inh)
COc1ccc(OC)c(C2C(C(=O)c3sc(C)nc3C)=C(O)C(=O)N2CCN2CCOCC2)c1 (stereo unspecified)	none
CCOC(=O)c1c(C2CC2)csc1NC(C)=O	HCMV inh -65
COc1ccccc1CNC(=O)Cc1csc(NC(=O)Nc2ccccc2OC)n1	LASV entry inh inconclusive, Marburg entry inh inconclusive
CCCCCCCn1c2c(c(=N)c3c1CCC3)CCCC2	LASV entry inh inconclusive, Marburg entry inh inconclusive, FMDV inh 3.2µM, HCMV inh -95

Assay outcomes: PubChem BioAssay, National Center for Advancing Translational Sciences (NCATS)
